# Article PMC7862700, “An all-to-all approach to the identification of sequence-specific readers for epigenetic DNA modifications on cytosine”
# Tests used:
# Assay in all cases: DAPPL (digital affinity profiling via proximity ligation, sequencing); 10 mM Tris-HCl pH 7.5, 50 mM NaCl, 1 mM DTT, 4% glycerol, room temperature, 30 min; GST-TFs on glutathione beads, 16-mer random dsDNA library, 0.1% formaldehyde crosslink after washing; high values mean tight binding
# Conditions in all cases: protein: recombinant; tags: N-terminal GST; dsDNA, one strand shown
# [1] = target: T1, FLI1 (Homo sapiens, UniProt Q01543 1-452)
# T1 sequence: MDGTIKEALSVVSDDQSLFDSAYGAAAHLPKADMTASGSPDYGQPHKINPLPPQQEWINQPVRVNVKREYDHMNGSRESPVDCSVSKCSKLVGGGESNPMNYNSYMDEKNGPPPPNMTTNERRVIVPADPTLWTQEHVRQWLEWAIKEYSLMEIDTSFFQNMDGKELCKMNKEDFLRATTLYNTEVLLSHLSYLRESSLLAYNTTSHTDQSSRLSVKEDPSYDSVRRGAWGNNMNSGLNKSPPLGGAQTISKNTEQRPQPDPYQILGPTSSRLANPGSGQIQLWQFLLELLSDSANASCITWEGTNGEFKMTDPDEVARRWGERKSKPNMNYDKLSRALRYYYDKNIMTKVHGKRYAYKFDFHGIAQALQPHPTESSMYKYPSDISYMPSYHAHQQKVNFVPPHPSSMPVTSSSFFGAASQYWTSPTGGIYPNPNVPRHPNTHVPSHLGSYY
# Method in brief: (§1)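 Sequencing on an Illumina NextSeq500 followed washing, crosslinking with 0.1% formaldehyde, proximity ligation (BsaI/T4 ligase, 1 h, 37 °C) and PCR amplification of pools that had been incubated for 30 min at room temperature with 200 nmole of a random double-stranded 16-mer DNA library in Tris/NaCl/DTT/glycerol buffer. Each pool held DNA-barcoded human transcription factors, expressed in yeast as GST fusions and captured on glutathione beads, plus a tag-only sample. Binding signal is a hexamer's read frequency for a factor divided by its frequency in the tag-only sample.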
# [2] = target: T2, ELK1 (Homo sapiens, UniProt P19419 1-428)
# T2 sequence: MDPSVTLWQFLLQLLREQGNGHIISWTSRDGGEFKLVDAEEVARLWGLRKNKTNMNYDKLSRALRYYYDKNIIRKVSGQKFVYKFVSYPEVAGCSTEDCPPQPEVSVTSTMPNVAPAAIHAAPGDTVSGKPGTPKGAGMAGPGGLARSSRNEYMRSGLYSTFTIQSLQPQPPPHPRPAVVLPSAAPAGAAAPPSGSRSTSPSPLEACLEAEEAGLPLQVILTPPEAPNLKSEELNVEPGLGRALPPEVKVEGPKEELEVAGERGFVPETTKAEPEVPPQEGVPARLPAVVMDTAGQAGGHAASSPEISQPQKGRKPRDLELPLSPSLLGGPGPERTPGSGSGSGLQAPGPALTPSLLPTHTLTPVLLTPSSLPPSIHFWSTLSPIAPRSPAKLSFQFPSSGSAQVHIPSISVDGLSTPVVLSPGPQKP
# Method in brief: as §1
# [3] = target: ELF1 (Homo sapiens, UniProt P32519 1-619)
# Chain of ELF1 (P32519 whole entry): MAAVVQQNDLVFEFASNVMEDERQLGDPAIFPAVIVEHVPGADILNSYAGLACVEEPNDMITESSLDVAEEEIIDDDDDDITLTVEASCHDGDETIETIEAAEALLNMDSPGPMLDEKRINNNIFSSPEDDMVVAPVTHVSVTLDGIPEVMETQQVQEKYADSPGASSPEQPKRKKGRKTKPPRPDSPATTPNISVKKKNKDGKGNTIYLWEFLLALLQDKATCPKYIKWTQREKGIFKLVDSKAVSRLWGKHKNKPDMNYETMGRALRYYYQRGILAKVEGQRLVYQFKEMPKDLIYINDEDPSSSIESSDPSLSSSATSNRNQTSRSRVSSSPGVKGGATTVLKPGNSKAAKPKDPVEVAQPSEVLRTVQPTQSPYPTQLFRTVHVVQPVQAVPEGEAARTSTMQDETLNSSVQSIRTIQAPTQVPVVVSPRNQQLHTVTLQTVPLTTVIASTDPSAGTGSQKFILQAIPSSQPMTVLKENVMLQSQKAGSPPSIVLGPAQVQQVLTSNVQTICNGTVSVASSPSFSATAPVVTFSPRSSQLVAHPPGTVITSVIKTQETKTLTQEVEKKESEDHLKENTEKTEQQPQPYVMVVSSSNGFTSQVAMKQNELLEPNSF
# Method in brief: as §1
# [4] = target: T3, EHF (Homo sapiens, UniProt Q9NZC4 1-300)
# T3 sequence: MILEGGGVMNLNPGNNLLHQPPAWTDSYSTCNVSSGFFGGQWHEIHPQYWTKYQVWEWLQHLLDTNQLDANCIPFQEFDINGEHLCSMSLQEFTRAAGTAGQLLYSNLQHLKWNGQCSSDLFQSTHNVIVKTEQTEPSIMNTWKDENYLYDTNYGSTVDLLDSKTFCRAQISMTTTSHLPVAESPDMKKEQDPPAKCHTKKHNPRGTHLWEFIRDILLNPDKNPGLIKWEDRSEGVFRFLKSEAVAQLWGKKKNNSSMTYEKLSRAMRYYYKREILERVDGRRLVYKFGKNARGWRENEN
# Method in brief: as §1
# [5] = target: SPIB (Homo sapiens, UniProt Q01892 1-262)
# Chain of SPIB (Q01892 whole entry): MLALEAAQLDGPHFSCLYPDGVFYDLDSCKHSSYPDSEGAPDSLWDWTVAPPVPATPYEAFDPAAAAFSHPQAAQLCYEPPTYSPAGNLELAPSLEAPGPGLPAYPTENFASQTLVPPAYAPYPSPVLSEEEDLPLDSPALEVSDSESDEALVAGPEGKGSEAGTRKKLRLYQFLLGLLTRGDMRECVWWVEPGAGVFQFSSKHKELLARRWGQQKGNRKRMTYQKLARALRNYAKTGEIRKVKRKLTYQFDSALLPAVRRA
# Method in brief: as §1
# [6] = target: T4, SPIC (Homo sapiens, UniProt Q8N5J4 1-248)
# T4 sequence: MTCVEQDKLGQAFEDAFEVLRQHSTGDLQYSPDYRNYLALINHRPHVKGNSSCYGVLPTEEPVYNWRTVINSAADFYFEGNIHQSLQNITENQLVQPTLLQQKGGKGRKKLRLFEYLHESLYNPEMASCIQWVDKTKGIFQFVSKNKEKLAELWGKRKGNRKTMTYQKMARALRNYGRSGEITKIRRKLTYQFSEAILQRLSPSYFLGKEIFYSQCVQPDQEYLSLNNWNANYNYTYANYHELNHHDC
# Method in brief: as §1
# [7] = target: ELF4 (Homo sapiens, UniProt Q99607 1-663)
# Chain of ELF4 (Q99607 whole entry): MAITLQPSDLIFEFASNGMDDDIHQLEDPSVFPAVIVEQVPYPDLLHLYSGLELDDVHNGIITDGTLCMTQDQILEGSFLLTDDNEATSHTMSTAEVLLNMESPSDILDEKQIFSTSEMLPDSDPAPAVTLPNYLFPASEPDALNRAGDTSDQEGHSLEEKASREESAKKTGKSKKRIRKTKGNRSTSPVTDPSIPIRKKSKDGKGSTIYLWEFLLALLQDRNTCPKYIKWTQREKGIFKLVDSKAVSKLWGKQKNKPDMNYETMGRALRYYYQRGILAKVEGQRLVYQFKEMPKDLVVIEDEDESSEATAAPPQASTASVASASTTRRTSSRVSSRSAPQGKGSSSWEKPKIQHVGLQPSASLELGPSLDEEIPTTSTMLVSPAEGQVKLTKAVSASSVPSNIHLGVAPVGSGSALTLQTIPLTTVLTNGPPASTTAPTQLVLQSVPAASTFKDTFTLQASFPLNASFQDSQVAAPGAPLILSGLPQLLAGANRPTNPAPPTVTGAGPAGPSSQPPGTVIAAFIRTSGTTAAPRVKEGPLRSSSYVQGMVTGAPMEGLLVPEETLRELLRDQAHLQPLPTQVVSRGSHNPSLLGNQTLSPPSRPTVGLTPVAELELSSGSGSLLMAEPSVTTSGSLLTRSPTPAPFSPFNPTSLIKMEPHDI
# Method in brief: as §1
# [8] = target: T5, ELK4 (Homo sapiens, UniProt P28324-2 1-405)
# T5 sequence: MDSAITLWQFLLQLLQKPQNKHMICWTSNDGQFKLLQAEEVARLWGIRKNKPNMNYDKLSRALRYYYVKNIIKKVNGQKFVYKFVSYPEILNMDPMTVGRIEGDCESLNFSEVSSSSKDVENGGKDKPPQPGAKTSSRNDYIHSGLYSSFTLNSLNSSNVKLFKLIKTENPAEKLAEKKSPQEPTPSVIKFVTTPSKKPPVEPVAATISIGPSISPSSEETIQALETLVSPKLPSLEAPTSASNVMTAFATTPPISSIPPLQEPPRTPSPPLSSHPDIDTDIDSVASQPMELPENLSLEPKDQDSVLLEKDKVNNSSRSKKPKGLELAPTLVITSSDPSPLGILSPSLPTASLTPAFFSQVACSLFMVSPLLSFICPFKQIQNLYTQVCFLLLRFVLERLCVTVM
# Method in brief: as §1
# [9] = target: ETV1 (Homo sapiens, UniProt P50549 1-477)
# Chain of ETV1 (P50549 whole entry): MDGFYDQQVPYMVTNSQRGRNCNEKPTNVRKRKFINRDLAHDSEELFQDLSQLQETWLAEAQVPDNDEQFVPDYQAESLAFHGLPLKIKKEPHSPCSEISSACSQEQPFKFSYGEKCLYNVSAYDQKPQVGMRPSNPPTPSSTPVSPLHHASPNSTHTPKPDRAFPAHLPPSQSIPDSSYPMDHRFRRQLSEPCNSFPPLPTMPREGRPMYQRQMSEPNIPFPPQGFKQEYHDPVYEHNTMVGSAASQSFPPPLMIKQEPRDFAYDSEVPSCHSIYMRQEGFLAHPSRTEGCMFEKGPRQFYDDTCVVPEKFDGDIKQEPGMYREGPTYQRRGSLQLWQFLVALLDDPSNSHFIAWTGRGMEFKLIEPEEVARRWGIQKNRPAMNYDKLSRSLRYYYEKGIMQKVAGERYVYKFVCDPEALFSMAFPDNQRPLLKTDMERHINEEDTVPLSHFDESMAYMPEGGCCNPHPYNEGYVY
# Method in brief: as §1
# [10] = target: T6, ERF (Homo sapiens, UniProt P50548 1-548)
# T6 sequence: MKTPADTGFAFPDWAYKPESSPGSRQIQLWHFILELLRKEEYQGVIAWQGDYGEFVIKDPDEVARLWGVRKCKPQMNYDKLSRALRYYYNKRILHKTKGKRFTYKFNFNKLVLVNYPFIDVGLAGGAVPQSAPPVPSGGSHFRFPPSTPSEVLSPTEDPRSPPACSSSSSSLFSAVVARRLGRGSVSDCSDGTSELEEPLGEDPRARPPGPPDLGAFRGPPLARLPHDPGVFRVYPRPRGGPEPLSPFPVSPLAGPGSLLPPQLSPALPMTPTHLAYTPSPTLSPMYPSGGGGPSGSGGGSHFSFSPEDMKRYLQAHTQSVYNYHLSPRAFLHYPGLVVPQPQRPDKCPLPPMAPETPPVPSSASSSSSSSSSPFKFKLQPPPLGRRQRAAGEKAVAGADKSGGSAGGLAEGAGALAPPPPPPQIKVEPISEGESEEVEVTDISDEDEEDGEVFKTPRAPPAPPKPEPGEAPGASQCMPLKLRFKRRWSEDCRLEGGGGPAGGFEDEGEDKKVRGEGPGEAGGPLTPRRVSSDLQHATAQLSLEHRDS
# Method in brief: as §1
# [11] = target: T7, ETV3L (Homo sapiens, UniProt Q6ZN32 1-361)
# T7 sequence: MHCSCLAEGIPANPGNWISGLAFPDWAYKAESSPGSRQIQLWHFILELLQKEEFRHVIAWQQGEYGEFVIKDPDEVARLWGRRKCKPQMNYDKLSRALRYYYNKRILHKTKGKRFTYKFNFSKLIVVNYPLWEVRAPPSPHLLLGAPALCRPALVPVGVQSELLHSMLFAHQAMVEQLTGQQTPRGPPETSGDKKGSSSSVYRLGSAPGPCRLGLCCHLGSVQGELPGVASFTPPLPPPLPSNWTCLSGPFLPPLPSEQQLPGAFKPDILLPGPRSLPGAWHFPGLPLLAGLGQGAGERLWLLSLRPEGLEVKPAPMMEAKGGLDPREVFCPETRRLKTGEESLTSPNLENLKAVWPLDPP
# Method in brief: as §1
# [12] = target: T8, ETS2 (Homo sapiens, UniProt P15036 1-469)
# T8 sequence: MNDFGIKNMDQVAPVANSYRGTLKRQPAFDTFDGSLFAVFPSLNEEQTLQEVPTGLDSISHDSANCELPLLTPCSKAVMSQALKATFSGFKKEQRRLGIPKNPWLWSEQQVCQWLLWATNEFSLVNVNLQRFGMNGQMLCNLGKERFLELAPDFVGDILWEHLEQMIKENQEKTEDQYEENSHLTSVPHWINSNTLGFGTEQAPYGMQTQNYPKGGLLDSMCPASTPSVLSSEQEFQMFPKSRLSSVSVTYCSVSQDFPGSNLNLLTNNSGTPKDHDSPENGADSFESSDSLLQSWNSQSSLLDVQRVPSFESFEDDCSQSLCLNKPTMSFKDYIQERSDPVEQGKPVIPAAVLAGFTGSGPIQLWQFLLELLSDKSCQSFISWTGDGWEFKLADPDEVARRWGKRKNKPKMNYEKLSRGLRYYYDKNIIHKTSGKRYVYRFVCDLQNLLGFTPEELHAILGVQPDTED
# Method in brief: as §1
# [13] = target: T9, SPDEF (Homo sapiens, UniProt O95238 1-335)
# T9 sequence: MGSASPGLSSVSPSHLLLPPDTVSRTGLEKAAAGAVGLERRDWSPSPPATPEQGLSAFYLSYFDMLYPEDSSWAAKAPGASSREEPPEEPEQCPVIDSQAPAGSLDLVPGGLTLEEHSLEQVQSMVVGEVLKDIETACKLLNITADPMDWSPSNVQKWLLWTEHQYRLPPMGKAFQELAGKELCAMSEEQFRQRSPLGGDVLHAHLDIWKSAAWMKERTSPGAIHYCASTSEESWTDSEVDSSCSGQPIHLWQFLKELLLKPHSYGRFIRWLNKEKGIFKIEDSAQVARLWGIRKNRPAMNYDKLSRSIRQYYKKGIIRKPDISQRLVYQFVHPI
# Method in brief: as §1
# [14] = target: T10, ETV7 (Homo sapiens, UniProt Q9Y603 1-341)
# T10 sequence: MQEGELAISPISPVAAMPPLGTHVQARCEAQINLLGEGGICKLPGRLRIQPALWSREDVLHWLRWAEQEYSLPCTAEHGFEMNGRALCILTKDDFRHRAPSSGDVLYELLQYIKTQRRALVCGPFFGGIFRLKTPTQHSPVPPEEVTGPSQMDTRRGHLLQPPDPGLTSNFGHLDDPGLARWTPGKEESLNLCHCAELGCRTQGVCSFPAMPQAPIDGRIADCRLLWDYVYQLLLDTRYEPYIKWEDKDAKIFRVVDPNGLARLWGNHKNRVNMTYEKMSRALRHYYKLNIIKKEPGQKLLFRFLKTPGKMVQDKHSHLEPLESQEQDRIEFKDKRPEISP
# Method in brief: as §1
# [15] = target: T11, ETV3 (Homo sapiens, UniProt P41162-2 1-143)
# T11 sequence: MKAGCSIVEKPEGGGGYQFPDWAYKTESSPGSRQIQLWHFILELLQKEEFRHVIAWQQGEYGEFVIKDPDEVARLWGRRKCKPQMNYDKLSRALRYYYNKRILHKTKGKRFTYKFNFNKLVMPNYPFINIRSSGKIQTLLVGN
# Method in brief: as §1
sequence,measurement,setting,value
GATGGG,binding signal,[1],"1.03 fold enrichment (6-mer frequency, TF over GST control)"
same,binding signal,[2],"1.02 fold enrichment (6-mer frequency, TF over GST control)"
same,binding signal,[3],"1 fold enrichment (6-mer frequency, TF over GST control)"
same,binding signal,[4],"1.02 fold enrichment (6-mer frequency, TF over GST control)"
same,binding signal,[5],"1.12 fold enrichment (6-mer frequency, TF over GST control)"
same,binding signal,[6],"1.08 fold enrichment (6-mer frequency, TF over GST control)"
same,binding signal,[7],"1.01 fold enrichment (6-mer frequency, TF over GST control)"
same,binding signal,[8],"1.01 fold enrichment (6-mer frequency, TF over GST control)"
same,binding signal,[9],"1.04 fold enrichment (6-mer frequency, TF over GST control)"
same,binding signal,[10],"1 fold enrichment (6-mer frequency, TF over GST control)"
same,binding signal,[11],"1.02 fold enrichment (6-mer frequency, TF over GST control)"
same,binding signal,[12],"1 fold enrichment (6-mer frequency, TF over GST control)"
same,binding signal,[13],"1.08 fold enrichment (6-mer frequency, TF over GST control)"
same,binding signal,[14],"1.03 fold enrichment (6-mer frequency, TF over GST control)"
same,binding signal,[15],"1.04 fold enrichment (6-mer frequency, TF over GST control)"
